TDP1 inh – TDP1 (human) enzyme inhibition; Q9NUW8; recombinant TDP1, AlphaScreen DNA substrate cleavage; Potency, µM (top dose mostly 130 µM), for inactives: top-dose activity change, negative = inhibition, hits mostly inhibitors; 0.28% of 350,000 active; note: potency is the fitted concentration of half-maximal effect; % is set by controls: 0 for no effect and ±100 for the full control effect; nearly all actives have a fitted effect of over 40% in size
Target sequence (Q9NUW8 whole entry, looked up): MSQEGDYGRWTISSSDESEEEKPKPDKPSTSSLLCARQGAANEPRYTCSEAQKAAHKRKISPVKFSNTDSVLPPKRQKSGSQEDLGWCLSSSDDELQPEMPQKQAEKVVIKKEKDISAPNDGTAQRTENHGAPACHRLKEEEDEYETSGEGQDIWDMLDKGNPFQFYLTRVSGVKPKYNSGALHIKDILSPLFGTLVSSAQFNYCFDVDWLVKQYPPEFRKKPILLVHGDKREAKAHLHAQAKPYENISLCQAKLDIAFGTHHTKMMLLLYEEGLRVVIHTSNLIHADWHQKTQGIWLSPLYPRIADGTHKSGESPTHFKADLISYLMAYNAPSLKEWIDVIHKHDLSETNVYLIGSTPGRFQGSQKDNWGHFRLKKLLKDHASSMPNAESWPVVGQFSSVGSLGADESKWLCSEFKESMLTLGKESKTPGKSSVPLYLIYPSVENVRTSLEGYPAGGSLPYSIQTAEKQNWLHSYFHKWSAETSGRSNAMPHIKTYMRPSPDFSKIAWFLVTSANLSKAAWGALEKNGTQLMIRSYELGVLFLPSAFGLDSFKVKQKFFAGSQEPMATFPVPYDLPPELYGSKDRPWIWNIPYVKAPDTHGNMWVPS
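Compounds were preincubated with Tdp1 (1 nM final) for 15 min at room temperature before substrate (15 nM final) started a 5 min reaction; beads (10 ug/ml final) were then added for 10 min before AlphaScreen detection.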
TGFb SMAD3 inh – TGF-b pathway inhibition; HepG2 CAGA-GFP TGF-b/SMAD3 reporter, GFP fluorescence, 18 h; TGF-beta stimulated, 500 pg/mL final; Potency, µM (doses to about 46.1 µM), inactives show at the highest dose activity, negative = inhibition, most hits filed as inhibitors; 1.2% of 410,000 active; note: potency is the fitted concentration of half-maximal effect; % is set by controls: 0 for no effect and ±100 for the full control effect; nearly all actives have a fitted effect of over 65% in size
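Read-out: total well GFP (ex488/em500-530) summed from mean per-cell fluorescence. Cells: HEPG2 CAGA-GFP, 1% FBS DMEM, 18 h at 37 degrees C with 500 pg/mL final TGF-beta. Unstimulated wells served as the full-inhibition control; stimulated DMSO wells = 0%.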
HepG2 tox – kills HepG2 cells in TGF-b inhibitor counter-screen; HepG2 CAGA-GFP viability, ATP luminescence, 18 h; Potency, µM (series often up to 46.1 µM), inactives show at the top dose activity change, negative = cytotoxicity, hits mostly cytotoxic; 0.76% of 410,000 active; AID 588856; note: potency is the fitted concentration of half-maximal effect
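HepG2 CAGA-GFP cells (1000/well, DMEM with 1% FBS) received compound, then TGF-beta at 500 pg/mL final, and were incubated 18 hours at 37 degrees C. Viability was read by CellTiter-Glo luminescence. Media-only wells were set as complete cell-killing and DMSO as no toxicity.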
IL-1B inflam inh – inflammasome signaling inhibition, IL-1 beta readout; activity change, % at 57.5 µM; 4.7% of 360,000 active; THP-1 LPS/ATP IL-1B secretion, AlphaLISA, 16 h; active compounds read low; in the data active = activity change below about -50%; inconclusive = mostly about -30% to -49%; note: % is set by controls: 0 for no effect and ±100 for the full control effect
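Secreted IL-1B measured by AlphaLISA bead assay after 16 h compound exposure of THP-1 cells; compounds (final up to 57.5 uM) added 1 h before LPS (250 ng/mL) and ATP (1.25 mM) stimulation; lower signal means less secretion.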
DT40 TDP1 no CPT – qHTS for Inhibitors of human tyrosyl-DNA phosphodiesterase 1 (TDP1): qHTS in cells in absence of CPT; DT40 Tdp1-/- hTDP1 cells, no CPT, ATP luminescence, 48 h; Potency, µM (series often up to 46.2 µM), without a hit: at the top dose activity change, negative = growth inhibition, hits mostly inhibitors; 15% of 420,000 active; AID 686978, 2013; note: potency is the fitted concentration of half-maximal effect; % is set by controls: 0 for no effect and ±100 for the full control effect; nearly all actives have a fitted effect of over 55% in size
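Compound effects on proliferation are scored in DT40 Tdp1-/-;hTDP1 cells in the absence of CPT. ATP levels (CellTiter-Glo luminescence) are recorded after a ≥48 hr, 37 °C incubation.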
TDP1 cell CPT – growth inhibition of DT40 Tdp1-/-;hTDP1 cells with camptothecin (screen for TDP1 inhibitors) | Potency, µM (doses to about 46.2 µM), without a hit: top-dose activity change, negative = growth inhibition, actives largely listed as inhibitors | 12% of 420,000 active | chicken DT40 Tdp1-/-;hTDP1 cells + 20 nM CPT, ATP luminescence, 48 h; note: potency is the fitted concentration of half-maximal effect; % is set by controls: 0 for no effect and ±100 for the full control effect; nearly all actives have a fitted effect of over 55% in size
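Chicken DT40 Tdp1-/- cells complemented with human TDP1, 400 cells/well, exposed to compounds plus 20 nM camptothecin for at least 48 h at 37 C; viability read as ATP content by CellTiter-Glo luminescence.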
An asterisk follows results filed as active; [ ] = another dose, or the depositor's remark. The list is not random: actives were taken first. Their share in the collection is about 19%. Unless noted, calls come from the whole dose curve; as a rule, active = well fitted curve in the direction sought with a large enough effect; inconclusive = small, poorly fitted or top-dose-only effect, or another doubt; inactive = no such curve, though single readings can be large; an effect the other way counts as inactive or inconclusive.

What do the screens show for `Clc1ccc2c(c1)NC(c1ccncc1)=NC(c1cccs1)=N2`?
TDP1 inh: 5%; TGFb SMAD3 inh: 3%; HepG2 tox: -11%; DT40 TDP1 no CPT: inconclusive; TDP1 cell CPT: inconclusive

Results for COc1ccccc1NC(=O)CCC(=O)c1ccc(-c2ccccc2)cc1 ?
TDP1 inh: 3%; TGFb SMAD3 inh: -38%; HepG2 tox: -4%; IL-1B inflam inh: 61; DT40 TDP1 no CPT: 23µM*; TDP1 cell CPT: inconclusive

What do the screens show for `Cc1cccc(CCNC(=O)c2ccc3c(c2)nc2n3CCCCC2)c1`?
TDP1 inh: 5%; TGFb SMAD3 inh: -11%; HepG2 tox: -24%; DT40 TDP1 no CPT: inconclusive; TDP1 cell CPT: 21µM*

How did Cc1ccc(C(=O)COC(=O)c2cnccn2)cc1 do in these assays?
TDP1 inh: 5%; TGFb SMAD3 inh: 13%; HepG2 tox: -1%; IL-1B inflam inh: 25; DT40 TDP1 no CPT: -3%; TDP1 cell CPT: 10%

What do the screens show for `COc1cnn(-c2ccccc2)c(=O)c1SCc1ccc(Cl)c(Cl)c1`?
TDP1 inh: -1%; TGFb SMAD3 inh: -24%; HepG2 tox: -87%; IL-1B inflam inh: inconclusive; DT40 TDP1 no CPT: inconclusive; TDP1 cell CPT: -20%

Results for CC(=O)c1cc(C)ccc1OC(=O)CN1C(=O)c2ccccc2C1=O ?
TGFb SMAD3 inh: 7%; HepG2 tox: -14%; IL-1B inflam inh: -1; DT40 TDP1 no CPT: -9%; TDP1 cell CPT: -7%

How did CC1=C(C(=O)OCc2ccccc2)C(c2cccc3ccccc23)NC(=O)N1CCCC(=O)O (configuration not stated) do in these assays?
TDP1 inh: 2%; TGFb SMAD3 inh: 5%; HepG2 tox: 0%; IL-1B inflam inh: 46; DT40 TDP1 no CPT: -24%; TDP1 cell CPT: -15%

How did CNS(=O)(=O)c1cc(-c2nnc(Nc3ccc(CC(N)=O)cc3)c3ccccc23)ccc1C do in these assays?
TGFb SMAD3 inh: 3%; HepG2 tox: -8%; IL-1B inflam inh: 0; DT40 TDP1 no CPT: 11%; TDP1 cell CPT: -2%

Results for CCC1C(=O)NCCN1C(=O)c1ccc2nc(Cc3cccc(Cl)c3)oc2c1 (configuration not stated) ?
TDP1 inh: 2%[56.1 µM]; TGFb SMAD3 inh: 0%; HepG2 tox: -32%; IL-1B inflam inh: inactive; DT40 TDP1 no CPT: inconclusive; TDP1 cell CPT: -8%

What do the screens show for `O=C(c1ccc2c(c1)N(Cc1ccc(Cl)cc1)C(=O)c1ccccc1S2(=O)=O)N1CCN(c2ccccn2)CC1`?
TDP1 inh: -1%; TGFb SMAD3 inh: 0%; HepG2 tox: -38%; DT40 TDP1 no CPT: 23µM*; TDP1 cell CPT: 16µM*

Results for CCCN1CNc2c(c(=O)[nH]c(=S)n2CCc2ccc(Cl)cc2)C1 ?
TDP1 inh: 0%; DT40 TDP1 no CPT: inconclusive; TDP1 cell CPT: inconclusive

Results for C=CCNC(=O)Nc1ccc2nc(C)sc2c1 ?
TDP1 inh: 3%; TGFb SMAD3 inh: 1%; HepG2 tox: -1%; IL-1B inflam inh: -27; DT40 TDP1 no CPT: inconclusive; TDP1 cell CPT: 16µM*

Results for COc1cc(/C=C/C(=O)O)cc(S(=O)(=O)N2CCN(S(=O)(=O)c3ccc(Cl)cc3)CC2)c1OC ?
TGFb SMAD3 inh: -1%; HepG2 tox: -19%; IL-1B inflam inh: 12; DT40 TDP1 no CPT: 2%; TDP1 cell CPT: -3%

Results for CCCOc1ccccc1/C=C(\C#N)C(=O)Nc1cccc(C)n1 ?
TGFb SMAD3 inh: 13%; HepG2 tox: 5%; IL-1B inflam inh: -2; DT40 TDP1 no CPT: -15%; TDP1 cell CPT: -5%

Results for COc1ccc(N2CCN(CCCNC(=O)c3cc(Nc4ccc(OC)cc4OC)nc4ccccc34)CC2)cc1 ?
TDP1 inh: 11%; TGFb SMAD3 inh: -17%; HepG2 tox: -17%; DT40 TDP1 no CPT: 21µM*; TDP1 cell CPT: 23µM*

Results for Cc1ccc(-c2n[nH]c3c2C(c2ccc(C(C)(C)C)cc2)NC3=O)cc1 (configuration not stated) ?
TDP1 inh: 5%; TGFb SMAD3 inh: 2%; HepG2 tox: -9%; DT40 TDP1 no CPT: -6%; TDP1 cell CPT: -4%

How did COCCNC(=O)c1ccc(CS(=O)(=O)c2ccccc2)o1 do in these assays?
TDP1 inh: -1%; TGFb SMAD3 inh: -4%; HepG2 tox: 1%; IL-1B inflam inh: 10; DT40 TDP1 no CPT: 16µM*; TDP1 cell CPT: 18µM*

What do the screens show for `O=C(Nc1ccc(Cl)cn1)c1cccc(S(=O)(=O)N2CCOCC2)c1`?
TDP1 inh: 6%; TGFb SMAD3 inh: -6%; HepG2 tox: 18%; IL-1B inflam inh: 31; DT40 TDP1 no CPT: -22%; TDP1 cell CPT: -29%

What do the screens show for `CS(=O)(=O)Nc1ccc(C(=O)Nc2ccc3ccccc3c2)cc1`?
TGFb SMAD3 inh: 17%; HepG2 tox: -4%; IL-1B inflam inh: 16; DT40 TDP1 no CPT: 5.2µM*; TDP1 cell CPT: 2.9µM*

Results for Cc1cccc(N(Cc2ccccc2)C(=O)CCl)c1 ?
TDP1 inh: -3%; TGFb SMAD3 inh: inconclusive; HepG2 tox: -85%; IL-1B inflam inh: -6; DT40 TDP1 no CPT: inconclusive; TDP1 cell CPT: 2.3µM*

What do the screens show for `Cc1ccc2c(c1)-c1onc(C(=O)N3CCN(c4cc(Cl)ccc4C)CC3)c1CO2`?
TDP1 inh: 1%; TGFb SMAD3 inh: 1%; HepG2 tox: -12%

Results for Cc1oc(C(C)(C)C)cc1-c1cc(NC(=O)c2ccc([N+](=O)[O-])cc2)n[nH]1 ?
TDP1 inh: 3%; TGFb SMAD3 inh: 41%; HepG2 tox: 17%; IL-1B inflam inh: -63*; DT40 TDP1 no CPT: inconclusive; TDP1 cell CPT: inconclusive

What do the screens show for `O=C(Nc1ccc(F)c(Cl)c1)c1cc(C2CCCN(S(=O)(=O)c3cccs3)C2)on1` (configuration not stated)?
TGFb SMAD3 inh: 8%; HepG2 tox: -15%; IL-1B inflam inh: -26; DT40 TDP1 no CPT: inconclusive; TDP1 cell CPT: inconclusive

How did [N-]=[N+]=NC[C@H](c1ccccc1)N1CCN(Cc2ccccc2)CCC1=O do in these assays?
TGFb SMAD3 inh: -11%; HepG2 tox: -6%; IL-1B inflam inh: -4; DT40 TDP1 no CPT: -2%; TDP1 cell CPT: -7%

Screening data as filed in PubChem.
